Consider 40 compounds from PubChem BioAssay (NCI).

Structures are written as SMILES. Several values for one entry are separate records, joined by “and”; a condition that tells them apart may be missing. Identical values can stand only once. About 83,000 compounds went through this panel and 20% of them were active in at least one assay; those are over-represented in the sample as a whole.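 Compound tested at a single concentration for 48 hours in 96-well plates; a percent growth value below 10 was scored as active.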 A number with no mark means an inactive call. Activity calls are given as the source filed them.

In the experiment the test system is MDA-MB-468 breast. Put plainly: NCI-60 one-dose screen, 48 h (100 = growth as untreated, 0 = no growth, -100 = all killed). The settings on record: 10 µM unless noted.
`COc1ccc(C(=O)n2cc(C=O)c3ccccc32)cc1`: the growth was 105%. For the compound `Cc1ccc(S(=O)(=O)n2cc(C(=O)C(=O)N3CCCCC3)c3ccccc32)cc1`, the growth is 40.2%.

Regarding `COc1ccc(Cc2cc(-c3ccccc3C)n[nH]c2=O)cc1`, the growth was 91.1%.

On to `O=C(Nc1cccc(Cn2c(=O)[nH]c3ccc(Oc4ncccn4)cc3c2=O)c1)c1cccc(F)c1`, for which the growth was 49.8%. As for `Oc1ccc(Cl)cc1-c1cc(-c2ccc(F)cc2)n[nH]1`, the growth was -0.461% (active).

Take `Cc1cc2nc(-c3c(N)ncc(C#N)c3-c3ccc(Cl)cc3)[nH]c2cc1C`: the growth is 66%. The same measure for `CCCCCCCCCCC1OC(C)CC(C)O1` (stereo not given): 98.5%.

Turning to `CN(C[C@H]1Cc2c(cccc2N2CCN(Cc3ccccn3)CC2)CN1)[C@H]1CCCc2cccnc21`, the growth is 63.4%. As for `COC(=O)c1ccccc1N(C)C`, the growth is 107%. For the compound `Cc1cc(C)c2sc(=O)n(Cc3nnc(SCCC(=O)O)o3)c2n1`, the growth was 110%. With `CN1CCN(Cc2ccc(NC(=O)c3cncc(C#Cc4c(N)ncc5ccc(F)cc45)c3)cc2C(F)(F)F)CC1`, the growth was 54.3%.

In the case of `CNCc1cccc2c1OCCCCCCC(C)(O)CC(C)(C)S(=O)(=O)c1ccc(cc1)-c1cnc(N)c(n1)C(=O)N2` (stereo not given), the growth is -54.1% (active). As for `CC(=O)c1cc(Br)ccc1O`, the growth is 103%. The same measure for `CCOC(=O)Cc1cc(Br)c(OCc2ccccc2)c(Br)c1`: 110%; for `COc1ccc(-c2cnc(-c3ccncc3-c3cccc(OC)c3)o2)cc1`: 31.8%; for `CN1C(=O)NC(c2ccc(Cl)cc2)(c2ccc(Cl)cc2)C1=O`: 104%. On to `CCOC(=O)C1CCc2c(ccc3ccccc23)N1CCC#N` (stereo not given), for which the growth was 73.6%. As to `Cc1nc2c(c(N3CCCc4ccccc43)n1)CCC2`, the growth is 8.12% (active). Under `Cc1nonc1-c1ccc2c(c1)OCO2` stands 111% and 93.8%; under `O=C(Nc1ccc(Cl)c(Cl)c1)OCc1ccco1`, 0.972% (active). As for `Clc1ccc2c(NCCCNc3nc(-n4ccnc4)nc4ccccc34)ccnc2c1`, the growth is 53.3%. `O=c1oc2ccc(Br)cc2c(=O)n1-c1ccc(Cl)cc1F`: the growth was -1.24% (active). Take `CN(C)c1ncnc2c1ncn2C1CCCCO1` (stereo not given): the growth was 111%. As to `Oc1ccc(Cc2ccccc2)c2cccnc12`, the growth was -21.1% (active). In the case of `COc1ccc2c(c1)c(-c1nnc(N)nc1-c1cn(C)c3ccccc13)cn2C`, the growth was 78.8%. Take `Cc1ccc(-c2[nH][nH]c(=O)c2-c2nc3ccccc3s2)cc1`: the growth was 98.1%. With `COCCOc1ccc(-c2nc3ccc(-c4nc5ccc(N6CCN(C)CC6)cc5[nH]4)cc3[nH]2)cc1`, the growth is -22.5% (active). For `CN1CCC(c2ccccc2)(c2ccccc2)C(=O)C1`, the growth was -11.8% (active). Under `COC(=O)c1ccc([N+](=O)[O-])c(C)c1` stands 102%.

For the compound `O=C(/C=C/c1ccc(Cl)cc1)c1ccc(O)c(CN2CCN(c3cc4c(cc3F)c(=O)c(C(=O)O)cn4C3CC3)CC2)c1`, the growth was 40.9%.

As for `COC(=O)[C@]12CC[C@@H](C)[C@H](C)[C@@H]1C1=CC[C@@H]3[C@@]4(C)C(C=O)=C[C@@](C)(COC(=O)c5ccco5)C4=CC[C@@]3(C)[C@]1(C)CC2`, the growth is 5.01% (active). In the case of `CCOC(=O)C1=CC(=O)CC(C)(C)O1`, the growth is 117% and 108%. As for `CC(C)c1ccc(COCc2cc(CN3CCCC3)c(O)c3ncccc23)cc1`, the growth is -21.1% (active). `COc1ccc(NC(N)=NCCCOc2ccc(F)cc2)cc1`: the growth was 66.2%. Consider `CC(C)=CC[C@@H]1CC2(CC=C(C)C)C(=O)C(OC3(C(=O)c4ccccc4)C(=O)C4(CC=C(C)C)C[C@@H](CC=C(C)C)C(C)(C)C(CC=C(C)C)(C4=O)C3=O)(C(=O)c3ccccc3)C(=O)C(CC=C(C)C)(C2=O)C1(C)C` (stereo not given in full), for which the growth is -6.87% (active). `Cc1cc2nc3c4ccc(Br)cc4n(CCN(C)C)c3nc2cc1C`: the growth was -6.68% (active). Under `COc1cc2c(cc1-c1c(C)noc1C)ncc1nc(C3CCC(F)(F)CC3)n([C@@H](C)COC(F)F)c12` stands 39.3%. The same measure for `CC(C)(C)[Si](C)(C)OC1[C@@H](COC(=O)NC(=O)CCl)O[C@@H](n2cnc3c(N)ncnc32)[C@H]1O[Si](C)(C)C(C)(C)C` (stereo not given in full): 65%. As for `COc1ccc(OC)c(Nc2nc3nonc3nc2Nc2cccc(Br)c2)c1`, the growth is 0.0908% (active). As to `O=C(O)c1ccc(Nc2ncc3c(n2)-c2ccc(Cl)cc2C(c2c(F)cccc2F)=NC3)cc1`, the growth is 35%.
